The experiment is described as follows: NCI Yeast Anticancer Drug Screen. Data for the wt1 strain (AID 149).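 Further: 0% = growth of vehicle-treated wt1 cultures.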 As to conditions: S. cerevisiae wt1 strain (SPY 50644) growth inhibition, hits give high values. As for the experimental part: Growth inhibition of yeast strains with defined genetic alterations is measured as a screen for potential anti-cancer activity. Selected strains with alterations in DNA damage repair or cell cycle control were exposed to compounds and growth inhibition was measured relative to vehicle treated controls. The strain used in this assay is wt1

About 79,000 compounds went through this panel and 15% of them were active in at least one assay; those are over-represented in the sample as a whole. Unmarked numbers belong to inactive results. The source made the active and inactive calls. No stated cut-off is given here; in the data, active means growth inhibition above about 70%; inactive means the rest.

As for `NC(=O)NC1C(c2ccccc2)=C1c1ccccc1`, the growth inhibition was -2% (at 1.2 µM); 12% (at 3.7 µM); 26% (at 11.0 µM); 26% (at 33.0 µM); 27% (at 100.0 µM).
As for `Oc1c2c(c(O)c3ccccc13)C1(N=N2)c2ccccc2Oc2ccccc21`, the growth inhibition by setting is: (at 1.2 µM) 2%; (at 3.7 µM) 34%; (at 11.0 µM) 98% (active); (at 33.0 µM) 98% (active); (at 100.0 µM) 96% (active).
For the molecule `CCCCCCCN(CCCCCCC)CC(=O)c1ccc2cc(Cl)c3ccccc3c2c1`, the growth inhibition is -7% (at 1.2 µM); 18% (at 3.7 µM); 97% (active) (at 11.0 µM); 97% (active) (at 33.0 µM); 92% (active) (at 100.0 µM).
For `Cc1nc2sc3c(c2c(=O)o1)CCCC3`, the growth inhibition reads like this: (at 1.2 µM) -1%; (at 3.7 µM) 0%; (at 11.0 µM) 1%; (at 33.0 µM) -1%; (at 100.0 µM) 2%.
On to `O=C1c2ccccc2N2OC3(N4CCCC4)CCCCC3C12c1ccccc1` (stereo not given), for which the growth inhibition is 6% (at 1.2 µM); -9% (at 3.7 µM); 16% (at 11.0 µM); 36% (at 33.0 µM); 98% (active) (at 100.0 µM).
The corresponding values for `COC(=O)C1CCCCC1C(=O)Nc1ccccc1` (stereo not given) are -2%, -2%, 0%, -1% and 0%.
The corresponding values for `C=COC(=O)N[C@H]1CCc2cc(OC)c(OC)c(OC)c2-c2ccc(SC)c(=O)cc21` are -2%, -2%, -3%, -2% and 18%.
The corresponding values for `BrC1C2CCC3OC3C12` (stereo not given) are 0%, 1%, 96% (active), 98% (active) and 99% (active).

The values above are taken from PubChem BioAssay (NCI).
